Test [1] can be described thus: qHTS for Inhibitors of Ubiquitin-specific Protease USP2a Using CHOP2 as the Reporter: K633 Counterscreen (AID 652168). Further: series mostly up to about 57 µM. Put shortly:
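Detection-system control: fluorescence of K48-linked DiUb-4IQF substrate (100 nM as added) tracked over time, Ex 525/Em 598, with pinned compounds and no enzyme, in pH 8 Tris buffer containing beta-mercaptoethanol and 0.05% Chaps.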
(qHTS replaces the single test concentration by a dilution series.)

A short description of test [2]: qHTS for Inhibitors of Ubiquitin-specific Protease USP2a Using CHOP2 as the Reporter: Cytotox Assay (AID 652170). Further: nearly all actives have a fitted effect of over 70% in size. Further: potency means the concentration at half of the fitted maximal effect. The essentials: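 Cytotoxicity read as ATP luminescence (CellTiter-Glo) after 72 hr compound treatment at 37 deg C. Cells: HCT116, 600/well in DMEM plus 10% FBS. Normalization between DMSO-treated cells and cell-free wells.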
For test [3], the target named is Ubiquitin carboxyl-terminal hydrolase 2 (Homo sapiens) (UniProt O75604). As to the kind of experiment: qHTS for Inhibitors of Ubiquitin-specific Protease USP2a Using CHOP2 as the Reporter: K484 Substrate (AID 652173).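 Further: cleavage of internally quenched K48 di-ubiquitin substrate measured as rising fluorescence over time; nearly all actives have a fitted effect of over 70% in size.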 Further: potency means the concentration at half of the fitted maximal effect. Put shortly:
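Kinetic fluorescence (Ex 525/Em 598) tracked cleavage of an internally quenched K48 di-ubiquitin substrate, added as a 100 nM solution. The enzyme was added as a 5 nM USP2 solution before compound pinning, with no-enzyme controls. Buffer: Tris pH 8, beta-mercaptoethanol, CHAPS.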

For test [4], the target named is Calcium and integrin-binding protein 1 (Homo sapiens) (UniProt Q99828). As to the kind of experiment: Primary qHTS for Identification of Calcium Integrin Binding Protein 1 (CIB1) Competitor (AID 1508620).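 Further: GST tagged CIB1 binding a fluorescein labelled alphaIIb integrin peptide tracer; top concentration of the series differs between compounds.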 Put shortly: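 Fluorescence polarization competition: CIB1-GST (1 uM final) preincubated with compound 15 min at room temperature, then FITC-labeled alphaIIb peptide (100 nM final) added for another 15 min. Polarization read at Ex 480/Em 540.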

Molecules are shown by their SMILES. Values joined by “and” are separate entries in the source; they are usually repeats but may differ in a detail not shown here. Equal values may be shown once. Results filed as inconclusive are left out. A call without a number means that no potency is given here. Active and inactive are the calls of the source. The call rests on the fitted dose curve; in most records, active means well fitted curve in the direction sought with a large enough effect; inconclusive means small, poorly fitted or top-dose-only effect, or another doubt; inactive means no such curve, though single readings can be large; an effect the other way counts as inactive or inconclusive.

For 25 molecules, outcome and Potency results are on record in PubChem BioAssay (NCATS).

Calcium and integrin-binding protein 1 (Homo sapiens), sequence (Q99828 whole entry, looked up): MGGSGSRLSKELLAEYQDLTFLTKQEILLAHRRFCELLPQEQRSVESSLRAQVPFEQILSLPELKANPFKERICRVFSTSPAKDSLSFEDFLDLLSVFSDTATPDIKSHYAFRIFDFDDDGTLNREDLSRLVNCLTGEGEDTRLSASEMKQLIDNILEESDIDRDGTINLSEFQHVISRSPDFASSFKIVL
Ubiquitin carboxyl-terminal hydrolase 2 (Homo sapiens), sequence (O75604 whole entry, looked up): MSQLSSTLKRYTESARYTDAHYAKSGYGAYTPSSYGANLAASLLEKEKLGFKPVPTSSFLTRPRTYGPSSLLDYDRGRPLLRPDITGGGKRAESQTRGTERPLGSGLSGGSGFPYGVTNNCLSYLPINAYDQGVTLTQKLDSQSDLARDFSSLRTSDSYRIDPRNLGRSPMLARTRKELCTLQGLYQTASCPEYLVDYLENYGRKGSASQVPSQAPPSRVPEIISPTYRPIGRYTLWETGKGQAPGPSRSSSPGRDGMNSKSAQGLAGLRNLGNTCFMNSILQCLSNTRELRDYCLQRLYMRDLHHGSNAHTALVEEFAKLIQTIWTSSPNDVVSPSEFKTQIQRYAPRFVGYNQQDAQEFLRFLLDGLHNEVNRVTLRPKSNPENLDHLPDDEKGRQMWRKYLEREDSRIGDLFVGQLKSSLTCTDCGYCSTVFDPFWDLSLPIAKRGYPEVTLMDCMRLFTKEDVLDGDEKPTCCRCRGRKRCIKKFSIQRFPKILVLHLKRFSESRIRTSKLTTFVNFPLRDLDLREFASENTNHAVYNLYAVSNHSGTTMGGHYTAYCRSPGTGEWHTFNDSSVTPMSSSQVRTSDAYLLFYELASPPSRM

On to `O=C(Cc1nc2ccc(Cl)cc2[nH]1)Nc1ccc(S(=O)(=O)Nc2nccs2)cc1`, for which the molecule was called inactive in test [1]. Also, the Potency result in test [2] and in test [4] was “inactive” in each case. Moreover, the Potency in test [3] was 30.6 µM (active).

Regarding `O=C(Nc1nc(-c2ccccc2)cs1)c1cccc(NS(=O)(=O)c2nccs2)c1`, the result in test [1] was inactive. Also, the Potency result in test [2] and in test [4] was “inactive” throughout. For the same molecule, in test [3], the Potency was 17.2 µM (active).

With `Cc1ccc(-c2cc(C(=O)N3CC[S+](=O)([O-])CC3)c3ccccc3n2)cc1C`, the molecule was called inactive in test [1]. The Potency result in test [2], in test [3] and in test [4] was “inactive” in each case.

Turning to `Cc1ccc(S(=O)(=O)NCCC(=O)Nc2nc(-c3ccccc3)cs2)cc1`, the molecule was called inactive in test [1]. The Potency entry in test [2] and in test [4] was “inactive” each time. Further, the Potency in test [3] is 19.3 µM (active).

Turning to `COc1ccc(-c2csc(NC(=O)c3ccccc3NS(=O)(=O)c3ccc(C)cc3)n2)cc1`, the result in test [1] was inactive. The Potency is 18.7 µM (active) in test [2] and 2.73 µM (active) in test [3]. In addition, the Potency result in test [4] is “inactive”.

Consider `O=c1[nH]c(CCl)nc2sc3c(c12)CCCC3`, for which the molecule was classed as inactive in test [1]. Moreover, in test [2], the Potency is 10.5 µM (active). Moreover, the Potency entry in test [3] and in test [4] was “inactive” each time.

For `Cc1ccc(S(=O)(=O)Nc2ccccc2C(=O)Nc2nc(-c3ccccc3)cs2)cc1`, the outcome in test [1] was inactive. The Potency in test [2] was 14.8 µM (active) and 11.8 µM (active); in test [3], 1.72 µM (active) and 1.93 µM (active). Also, in test [4], the Potency entry was “inactive”.

On to `CC(=O)Nc1ccc(S(=O)(=O)Nc2nccs2)cc1`, for which the molecule was classed as inactive in test [1]. The Potency result in test [2], in test [3] and in test [4] was “inactive” each time.

Take `O=C(Nc1ccc([S+](=O)([O-])Nc2nccs2)cc1)c1ncn[nH]1`: the result in test [1] was inactive. Besides, the Potency result in test [2], in test [3] and in test [4] was “inactive” each time.

For `COC(=O)c1ccc(NC(=O)c2cc(-c3ccc(C)c(C)c3)nc3ccccc23)cc1`, in test [1], the result was inactive. Moreover, the Potency entry in test [2] and in test [4] was “inactive” each time. Further, the Potency in test [3] is 19.3 µM (active).

In the case of `O=C(Nc1ccc([S+](=O)([O-])Nc2nccs2)cc1)c1ccn[nH]1`, the call in test [1] was inactive. In addition, the Potency result in test [2], in test [3] and in test [4] was “inactive” throughout.

With `Cc1ccc(-c2cc(C(=O)O)c3cccc(C)c3n2)cc1C`, the call in test [1] was inactive. Also, the Potency entry in test [2], in test [3] and in test [4] was “inactive” each time.

`CCOC(=O)c1csc(NC(=O)c2ccncc2NS(=O)(=O)c2ccc(C)cc2)n1`: in test [1], the molecule was called inactive. Also, the Potency result in test [2] and in test [4] was “inactive” each time. In addition, in test [3], the Potency was 21.7 µM (active).

For the molecule `Cc1ccc(S(=O)(=O)Nc2cnccc2C(=O)Nc2ccc(S(=O)(=O)Nc3nccs3)cc2)cc1`, the molecule was classed as inactive in test [1]. Besides, the Potency result in test [2] and in test [4] was “inactive” each time. The Potency in test [3] is 19.3 µM (active).

On to `Cc1ccc(S(=O)(=O)Nc2cc(F)ccc2C(=O)Nc2nc(-c3ccccc3)cs2)cc1`, for which the molecule was classed as inactive in test [1]. In addition, the Potency in test [2] was 3.32 µM (active); in test [3], 0.769 µM (active). The Potency result in test [4] was “inactive”.

As to `Clc1nc(CN2CCOCC2)nc2sc3c(c12)CCC3`, the call in test [1] was inactive. For the same molecule, the Potency entry in test [2], in test [3] and in test [4] was “inactive” in each case.

For the molecule `Cc1cccc2c(C(=O)O)cc(Cl)nc12`, in test [1], the molecule was classed as inactive. Further, the Potency entry in test [2], in test [3] and in test [4] was “inactive” each time.

On to `CCNC(=O)C1CCC(C(=O)Nc2ccc([S+](=O)([O-])Nc3nccs3)cc2)CC1` (stereo not given), for which the result in test [1] was inactive. The Potency entry in test [2], in test [3] and in test [4] was “inactive” throughout.

With `Cc1ccc(-c2csc(NC(=O)c3ccccc3NS(=O)(=O)c3ccc(C)cc3)n2)cc1`, the result in test [1] was inactive. Moreover, the Potency in test [2] is 16.6 µM (active); in test [3] it was 1.93 µM (active). The Potency result in test [4] is “inactive”.

On to `O=C(Nc1ccc(S(=O)(=O)Nc2nccs2)cc1)c1cccc2ccccc12`, for which the outcome in test [1] was inactive. Moreover, the Potency result in test [2] and in test [4] was “inactive” throughout. For the same molecule, the Potency in test [3] is 24.3 µM (active).

Consider `CCCCc1ccc(C(=O)Nc2ccc(S(=O)(=O)Nc3nccs3)cc2)cc1`, for which, in test [1], the outcome was inactive. The Potency entry in test [2] and in test [4] was “inactive” each time. The Potency in test [3] was 10.9 µM (active).

As to `CCCC1CCC(C(=O)Nc2ccc(S(=O)(=O)Nc3nccs3)cc2)CC1` (stereo not given), the molecule was classed as inactive in test [1]. Moreover, the Potency entry in test [2] and in test [4] was “inactive” each time. The Potency in test [3] was 10.9 µM (active).

For the molecule `CCOC(=O)C1CCC(C(=O)Nc2ccc([S+](=O)([O-])Nc3nccs3)cc2)CC1` (stereo not given), the molecule was called inactive in test [1]. Also, the Potency result in test [2], in test [3] and in test [4] was “inactive” each time.

As to `CCCCCN1CCC(C(=O)Nc2ccc([S+](=O)([O-])Nc3nccs3)cc2)CC1`, in test [1], the call was inactive. Further, the Potency entry in test [2], in test [3] and in test [4] was “inactive” each time.

For `O=C(Nc1nc(-c2ccccc2)cs1)c1ccncc1NS(=O)(=O)c1ccc(N2CCCC2=O)cc1`, in test [1], the result was inactive. Also, the Potency entry in test [2] and in test [4] was “inactive” each time. Besides, the Potency in test [3] was 15.3 µM (active).
